From PubChem
Compounds with a hit are over-represented: about 9.3% of the library has one in this group of screens.
ELG1 genotox: inducers of genotoxicity in HEK293T ELG1-luciferase cells; HEK293T ELG1-luciferase reporter, luminescence, 16 h; Potency, µM (highest dose often 46 µM), for the others: top-dose activity change, positive = activation, most hits filed as activators; 330,000 tested, 1.3% active; further: % of control where 0% means no effect; nearly all actives have a fitted effect of over 60% in size
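Genotoxic stress is detected as increased luminescence from luciferase-tagged ELG1 in HEK293T cells, measured with ONE-Glo after a 16 hr treatment at 37 °C.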
ELG1 repair inh: inhibitors of ELG1-dependent DNA repair in HEK293T cells; 330,000 tested, 2.3% active; Potency, µM (top dose mostly 46.1 µM), for the others: top-dose activity change, negative = inhibition, actives largely listed as inhibitors; HEK293T ELG1-luciferase reporter, luminescence, 16 h; DNA damage induced by 5-fluorouridine; further: on the % scale 0 is the no-effect control and ±100 the full control effect; nearly all actives have a fitted effect of over 55% in size
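Reporter activity after DNA damage by 5-fluorouridine is monitored. Compound-treated cells incubate 16 hr at 37 °C, then ONE-Glo is added for 30 min before luminescence reading.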
SMN2 splice up: SMN2 splice variant enhancement | Potency, µM (doses to about 46.1 µM), for the others: top-dose activity change, positive = activation, actives largely listed as activators | AID 1458 | HEK293 SMN2-luciferase splicing reporter, luminescence, 30-36 h | 210,000 tested, 2.8% active; further: % of control where 0% means no effect; nearly all actives have a fitted effect of over 55% in size
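HEK293 cells carry an SMN2 minigene-luciferase reporter in which exon 7 inclusion puts luciferase in frame. Cells were seeded at 2000 cells/well, attached for 10-12 hours, then exposed to compounds for 30-36 hours at 37C before ONE-Glo luminescence.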
Rab9 promoter act: activates the Rab9 promoter | 320,000 tested, 2.8% active | Huh7 Rab9 promoter-luciferase reporter, luminescence, 24 h | Potency, µM (doses to about 9.22 µM), without a hit: top-dose activation, negative = inhibition, usual class: activators; further: % of control where 0% means no effect; nearly all actives have a fitted effect of over 60% in size
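Quantitative HTS format; Huh7 Rab9-luciferase reporter cells (1500/well) receive compound 2 h post-plating, incubate 24 h at 37 °C, then get luciferase reagent for 10 min before luminescence reading.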
FLuc counter: counter-screen for miR-21 project: firefly luciferase inhibitors or activators; P08659; purified FLuc, Km substrates, luminescence inhibition; Potency, µM (series often up to 57.5 µM), for the others: at the top dose activity change, negative = inhibition, hits mostly inhibitors; 360,000 tested, 6.9% active; AID 588342;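 further: plate controls were vehicle for no effect and reference inhibitor for full effect; nearly all actives have a fitted effect of over 55% in size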
Target sequence (P08659 whole entry, looked up): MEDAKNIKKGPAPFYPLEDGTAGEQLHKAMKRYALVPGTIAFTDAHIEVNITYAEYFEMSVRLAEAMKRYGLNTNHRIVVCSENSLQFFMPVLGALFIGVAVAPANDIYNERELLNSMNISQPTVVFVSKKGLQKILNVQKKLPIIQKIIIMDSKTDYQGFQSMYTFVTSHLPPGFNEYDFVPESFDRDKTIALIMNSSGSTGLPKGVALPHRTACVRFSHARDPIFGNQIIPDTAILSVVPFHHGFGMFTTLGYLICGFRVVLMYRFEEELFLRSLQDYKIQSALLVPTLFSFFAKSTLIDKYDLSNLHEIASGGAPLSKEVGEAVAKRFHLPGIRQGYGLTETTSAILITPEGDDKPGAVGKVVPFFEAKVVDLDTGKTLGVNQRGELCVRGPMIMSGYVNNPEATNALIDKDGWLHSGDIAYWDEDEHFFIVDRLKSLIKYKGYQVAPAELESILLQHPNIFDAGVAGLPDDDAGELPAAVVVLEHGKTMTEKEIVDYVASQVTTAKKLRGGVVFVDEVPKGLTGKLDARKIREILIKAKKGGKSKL
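Purified P. pyralis luciferase (10nM final) with 10uM D-luciferin and 10uM ATP (Km levels) in 50mM Tris acetate pH 7.5, 10mM Mg acetate, 0.01% Tween-20, 0.05% BSA; qHTS 6-point titration, ~60 µM downward; luminescence read.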
NPC1 prom act: activates the NPC1 promoter | Huh7 NPC1 promoter luciferase reporter, 24 h | Potency, µM (top dose mostly 9.22 µM), without a hit: top-dose activation, most hits filed as activators | 320,000 tested, 2.4% active | AID 485313; further: % of control where 0% means no effect; nearly all actives have a fitted effect of over 60% in size
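Compounds in DMSO were transferred onto Huh7 NPC1-luciferase reporter cells pre-incubated 2 h; after 24 h at 37 °C, Amplite reagent was dispensed and luminescence recorded 10 min later.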
* = called active by the depositor; ? = inconclusive; . = no result given; [ ] = another dose, or the depositor's remark. The call rests on the fitted dose curve; in most records, active means well fitted curve in the direction sought with a large enough effect; inconclusive means small, poorly fitted or top-dose-only effect, or another doubt; inactive means no such curve, though single readings can be large; an effect the other way counts as inactive or inconclusive. Potency means the concentration at half of the fitted maximal effect.

SMILES | ELG1 genotox | ELG1 repair inh | SMN2 splice up | Rab9 promoter act | FLuc counter | NPC1 prom act
Cc1ccc2nc(Nc3nc(CSc4nnc(C)s4)cc(=O)[nH]3)nc(C)c2c1 | 5% | 1% | . | -3% | 9.5µM* | -2%
C/C(O)=c1/c(=O)nc2cccc3c2=c1c1ccccc1c3=O | 5% | 0% | . | -2% | 3% | 0%
CCOC(=O)c1c(N)sc(C(=O)OC)c1C | 12% | ? | 3% | 6% | -29% | 6%
O=C(c1nn2c(C(F)(F)F)cc(-c3cccs3)nc2c1Br)N1CCCc2ccccc21 | 5% | ? | -45% | -5% | -18% | -16%
CCOC(=O)c1cc(-c2ccc(F)cc2)n(CC(=O)NCc2ccc(OC)cc2)c1C | . | . | . | . | 3% | .
N/C(=N\OC(=O)C1CCCCC1)c1ccc(Cl)cc1 | ? | ? | . | 9% | 11µM* | 20%
C=CCN(CC=C)C(=O)CN1C(=O)NC(c2ccccc2)(c2ccccc2)C1=O | 0% | -6% | . | 4% | 2% | -1%
Cc1[nH]c2ccccc2c1/C=N\NC(=O)CNc1ccc2c(c1)OCO2 | 0% | 3% | -8% | -6% | 11µM* | 1%
CC(C)c1ccc2nc(NC(=O)C3CC3)sc2c1 | ? | ? | . | 1.6µM* | 7.6µM* | 1.6µM*
COc1ccc(-c2cc(C(=O)N3CCCCC3)no2)cc1OC | ? | ? | 14% | ? | ? | ?
Cc1ccccc1CNC(=O)c1ccccc1NC(=O)c1nsc2ccccc12 | . | . | . | . | -19% | .
Cc1ccc(/C=C/c2nnc(-c3cccs3)o2)cc1 | ? | ? | 10µM* | 0.89µM* | 1.7µM* | 0.35µM*
CC(=O)N1CCN(c2ccc(NC(=O)c3ccc([N+](=O)[O-])o3)cc2Cl)CC1 | -11% | 18µM* | . | 14% | -15% | 0%
O=C(OCC(=O)C12CC3CC(CC(C3)C1)C2)c1cccnc1Cl | 0% | 3% | -4% | -1% | 17µM* | -5%
CCOc1ccc(C(=O)N/N=C/c2ccc(SC)cc2)cc1 | 7% | 3% | ? | -4% | -8% | 2%
COc1cccc(N2CCN(C(=O)c3ccc4nc(N5CCC(C)CC5)sc4c3)CC2)c1 | ? | ? | -25% | ? | 9.5µM* | ?
Cc1cc(NC(=O)Nc2nnc(N(C)Cc3ccccc3)s2)ccc1Br | . | . | . | . | -12% | .
CCOc1ccc(NC(=O)NC(=O)N(C(C)C)S(C)(=O)=O)cc1 | 1% | 9% | -14% | 12% | 5% | -6%
COCCCNC(=S)NC(=O)c1ccc(C)cc1 | ? | ? | 14µM* | ? | 13µM* | ?
Cc1ccc([N+](=O)[O-])cc1NC(=O)C(C)Sc1nnc(C)n1CC1CCCO1 (centres undefined) | -1% | -3% | . | -1% | -2% | -4%
O=C(N/N=C/c1ccccc1)c1ccc(OCc2ccccc2)cc1 | ? | 9% | -23% | 15% | -2% | 1%
O=C(Nc1ccc(Oc2ccccc2)cc1)C1CCN(c2c3c(nc4ncnn24)CCC3)CC1 | -10% | 16µM* | -76% | -21% | -1% | -3%
O=C(NC(=S)Nc1ccccc1N1CCCCC1)c1ccco1 | -3% | ? | -10% | 0% | -3% | -3%
COc1cccc(N2CC(NC(=O)c3ccc(S(=O)(=O)N4CCOCC4)cc3)CC2=O)c1 (centres undefined) | . | . | . | . | -1% | .
CN(C)c1ccc(C(C(=O)NCC2CCCO2)N(C(=O)c2snc(C(N)=O)c2N)c2ccccc2)cc1 (centres undefined) | -29% | ? | . | 0% | 0% | 2%
SMILES | ELG1 genotox | ELG1 repair inh | SMN2 splice up | Rab9 promoter act | FLuc counter | NPC1 prom act
C/C(=C\c1ccccc1)C(=O)N1CCN(Cc2ccc3c(c2)OCO3)CC1 | -7% | 7.3µM* | . | 6% | -1% | -1%
CCOc1ccc(Oc2nc(NCC(C)C)nc(OC)n2)nn1 | ? | ? | 23% | -1% | 1% | -1%
CCc1ccccc1NC(=S)N(CCCN(C)C)Cc1cc2cc3c(cc2[nH]c1=O)OCO3 | 0% | -5% | -1% | -5% | -7% | -4%
CCN(CC)S(=O)(=O)c1ccc(OC(C)C)c(NC(=O)c2c3c(nc4ccccc24)CCN(Cc2ccccc2)C3)c1 | -9% | 5.8µM* | -17% | -6% | 0% | 0%
COc1ccc(-n2c(=O)c3c4c(sc3n(Cc3cc(C)ccc3C)c2=O)CN(C(C)=O)CC4)c(OC)c1 | . | . | 18% | . | -7% | .
COc1ccc(-c2csc(NC(=O)c3ccc(OCC(=O)N4CCOCC4)c(OC)c3)n2)cc1 | -11% | 16µM* | -31% | 11% | 17µM* | -1%
COc1ccc(-c2c(C#CC(C)(C)O)c3ccccc3n2C)cc1 | 0% | -5% | . | . | . | .
COc1cc(NC(=O)C2=CC(c3ccc(F)cc3)=NS(=O)(=O)N2C)cc(OC)c1OC | . | . | . | . | 1.3µM* | .
Cc1ccc(F)cc1NC(=O)c1ccc(OCC2CCCO2)cc1 (centres undefined) | 12% | ? | . | . | . | .
S=C(Nc1ccc(Br)cc1)NC1CCCCC1 | 7% | ? | 13µM* | 21% | 11µM* | 23%
O=C(Nc1ccc2c(c1)OCO2)c1noc2c1CCCCC2 | ? | ? | 5.6µM* | 0.45µM* | 2.1µM* | 0.56µM*
Cn1nccc1C(=O)NC(=S)Nc1sc2c(c1C#N)CCCCC2 | 14% | ? | 15% | ? | 3.8µM* | ?
CCCCOC(=O)Oc1ccc2c(=O)c(Oc3cc(C)cc(C)c3)coc2c1 | -3% | 14% | -7% | -2% | -7% | -3%
O=C(CCl)N1CCCC1c1ccc2c(c1)OCCO2 (centres undefined) | -26% | ? | . | -13% | 0% | -18%
c1ccc(Oc2cccc(OCCn3cncn3)c2)cc1 | 10% | 17% | 0% | 6% | ? | 0%
O=C(COC(=O)c1ccco1)Nc1cccc(Br)c1 | -1% | 2% | -11% | 4% | -10% | -3%
Cc1cccc(NC(=O)Cn2c(=O)n(Cc3ccco3)c(=N)c3c4c(sc32)COC(C)(C)C4)c1 | -6% | ? | 3% | 0% | 4% | -3%
CCN(CC)CCCNCC(=O)Nc1ccc(OC)c(Cl)c1 | 2% | 2% | . | -1% | -1% | 2%
O=C(/C=C/Nc1ccc(Br)cc1F)c1ccco1 | 0.33µM* | ? | 1.1µM* | 0.71µM* | 0.24µM* | 1.1µM*
COCCCNC(=O)c1ccc2c3c(onc13)-c1ccccc1C2=O | -11% | ? | . | 0.71µM* | 6µM* | 3.2µM*
C/C(=N/OC(=O)c1c(F)cccc1F)c1nccs1 | -8% | ? | 4% | -1% | 4.8µM* | -4%
